Outcome data for 70 compounds are collected here from PubChem BioAssay AID624139 (Broad Institute, 2012).

Screen size: about 17,000 compounds; about 220 (1.3%) were called active.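 Rule for the calls: active = spot fluorescence over background significantly raised, with a chance value under 7% in all four replicate spots of the compound; inactive = the rest.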 The entries come from a sample that favours actives as a whole.

In the experiment the target is Nuclear factor NF-kappa-B p105 subunit (Homo sapiens) (UniProt P19838). The experiment can be described thus: small molecules binding NF-kappa-B p105/p50 – biochemical, small molecule microarray, anti-His fluorescence, primary screen (AID 624139).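 Note: probe protein is his-tagged human p50 processed subunit at 1 µg/ml.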
Nuclear factor NF-kappa-B p105 subunit (Homo sapiens), sequence (P19838 1-433 limits assumed): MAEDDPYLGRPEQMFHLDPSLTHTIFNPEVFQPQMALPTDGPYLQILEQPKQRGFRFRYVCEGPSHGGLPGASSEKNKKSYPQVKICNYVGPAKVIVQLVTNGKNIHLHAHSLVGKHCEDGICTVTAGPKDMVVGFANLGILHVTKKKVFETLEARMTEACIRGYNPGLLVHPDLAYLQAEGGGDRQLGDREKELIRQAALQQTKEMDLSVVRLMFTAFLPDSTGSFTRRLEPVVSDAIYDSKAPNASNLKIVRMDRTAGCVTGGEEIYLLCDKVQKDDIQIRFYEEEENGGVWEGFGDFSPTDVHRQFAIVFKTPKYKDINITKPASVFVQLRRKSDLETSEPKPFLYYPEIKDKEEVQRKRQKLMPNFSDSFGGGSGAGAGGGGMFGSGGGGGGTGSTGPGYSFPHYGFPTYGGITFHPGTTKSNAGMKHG
As for `Cc1noc(C)c1S(=O)(=O)N(C)C[C@H]1OCCCC[C@@H](C)Oc2ccc(NC(=O)CCCN(C)C)cc2C(=O)N([C@H](C)CO)C[C@@H]1C`, the compound was called inactive. On to `C[C@H](CO)N1C[C@H](C)[C@H](CN(C)Cc2ccc(C(F)(F)F)cc2)Oc2ccc(NS(C)(=O)=O)cc2C1=O`, for which the outcome was inactive. To `C[C@@H]1CN([C@@H](C)CO)C(=O)Cc2cc(NC(=O)NC3CCCCC3)ccc2O[C@H]1CN(C)C(=O)Nc1ccc(C(F)(F)F)cc1` belongs “inactive”; to `C[C@@H]1CN([C@H](C)CO)C(=O)Cc2cc(NC(=O)C3CC3)ccc2O[C@H]1CN(C)Cc1ccc2c(c1)OCO2`, “inactive”. For `Cc1noc(C)c1NC(=O)Nc1ccc2c(c1)CC(=O)N([C@@H](C)CO)C[C@H](C)[C@@H](CN(C)C(=O)Nc1ccc3c(c1)OCO3)O2`, the compound was classed as inactive.

Consider `C[C@@H]1CN([C@@H](C)CO)C(=O)c2cc(NS(C)(=O)=O)ccc2O[C@@H](C)CCCCO[C@@H]1CN(C)S(=O)(=O)c1cn(C)cn1`, for which the compound was classed as inactive. To `C[C@H](CO)N1C[C@H](C)[C@@H](CN(C)Cc2ccc3c(c2)OCO3)Oc2ccc(NC(=O)Nc3ccc(F)cc3)cc2C1=O` belongs “inactive”. As to `C[C@H]1CCCCO[C@H](CN(C)C)[C@@H](C)CN([C@@H](C)CO)C(=O)c2cc(NC(=O)CCCN(C)C)ccc2O1`, the call was inactive.

As to `C[C@H]1CN([C@@H](C)CO)C(=O)c2cc(NC(=O)C3CC3)ccc2O[C@@H]1CN(C)S(=O)(=O)c1cn(C)cn1`, the outcome was inactive. For the compound `C[C@H]1CCCCO[C@@H](CN(C)Cc2ccc(C(=O)O)cc2)[C@@H](C)CN([C@@H](C)CO)C(=O)c2cc(NS(C)(=O)=O)ccc2O1`, the compound was called inactive.

On to `COc1ccc(NC(=O)O[C@H]2[C@H](OC(=O)Nc3ccc4c(c3)OCO4)[C@@H](OC(=O)Nc3ccc4c(c3)OCO4)[C@@H](OC)O[C@@H]2CO)cc1`, for which the compound was classed as inactive. Turning to `C[C@@H]1CN([C@@H](C)CO)C(=O)c2cc(NS(=O)(=O)c3ccccc3)ccc2O[C@@H](C)CCCCO[C@H]1CN(C)C(=O)C1CCCCC1`, the result was inactive.

For `C[C@H](CO)N1C[C@H](C)[C@@H](CN(C)C(=O)Nc2cccc3ccccc23)Oc2c(NS(=O)(=O)c3ccccc3)cccc2C1=O`, the outcome was inactive. To `C[C@H]1CN([C@@H](C)CO)C(=O)c2cc(NC(=O)NC3CCCCC3)ccc2O[C@@H]1CN(C)S(=O)(=O)c1cccs1` belongs “inactive”; to `CCCCc1nn(-c2ccccc2C(F)(F)F)c(=O)n1Cc1ccc(-c2ccccc2S(=O)(=O)NC(=O)c2sccc2C)cc1`, “active”. As to `Cc1noc(C)c1S(=O)(=O)Nc1ccc2c(c1)C(=O)N([C@H](C)CO)C[C@@H](C)[C@H](CN(C)C(=O)NC(C)C)OCCCC[C@@H](C)O2`, the call was inactive. As for `C[C@H]1CN([C@@H](C)CO)C(=O)CCCn2nncc2CO[C@@H]1CN(C)Cc1ccc(Oc2ccccc2)cc1`, the outcome was inactive. As to `Cc1sc2nc(SCC(=O)Nc3ccccc3C(F)(F)F)nc(N)c2c1C`, the result was inactive.

`C#Cc1ccc([C@H]2C=C(C(=O)O)O[C@@H](OCC)[C@@H]2CCCO)cc1`: the call was inactive. Consider `C[C@@H]1CN([C@@H](C)CO)C(=O)c2cc(NS(=O)(=O)c3cn(C)cn3)ccc2O[C@@H](C)CCCCO[C@H]1CN(C)S(=O)(=O)c1cn(C)cn1`, for which the outcome was inactive. As for `C[C@@H]1CN([C@H](C)CO)C(=O)CCCn2cc(nn2)CO[C@H]1CN(C)C(=O)Nc1ccc(N2CCCCC2)cc1`, the compound was called inactive. To `CN(C)Cc1c(O)ccc2occ(C(O)c3ccccc3)c12` (stereo not given) belongs “inactive”; to `CNC[C@H]1Oc2ccc(NC(=O)Nc3ccc(F)cc3)cc2C(=O)N([C@@H](C)CO)C[C@@H]1C`, “inactive”. As for `C[C@@H]1CN([C@H](C)CO)C(=O)c2cc(NC(=O)C3CC3)ccc2O[C@@H]1CN(C)C`, the call was inactive. To `CC1OC(Oc2cc(O)c3c(=O)c(OC4OCC(O)C(O)C4O)c(-c4ccc(O)cc4)oc3c2)C(O)C(O)C1O` (stereo not given) belongs “inactive”; to `C[C@H](CO)N1C[C@H](C)[C@@H](CN(C)C)Oc2ccc(N(C)C)cc2C1=O`, “inactive”. To `COc1ccc(CN(C)C[C@H]2Oc3ccc(NC(=O)Cc4ccccc4)cc3CC(=O)N([C@@H](C)CO)C[C@@H]2C)cc1` belongs “inactive”; to `C[C@@H]1CN([C@H](C)CO)C(=O)CCCn2cc(nn2)CO[C@@H]1CN(C)Cc1ccc2cccnc2c1`, “inactive”; to `C=CCn1c(=O)c(C(=O)NCc2ccccn2)c(O)c2ccccc21`, “inactive”. For `Cc1cc(C)cc(Oc2c(C(F)(F)F)oc3cc(OCC(=O)O)ccc3c2=O)c1`, the compound was called active. Regarding `C[C@@H]1CCCCO[C@H](CN(C)Cc2ccncc2)[C@H](C)CN([C@H](C)CO)C(=O)c2cc(NC(=O)Nc3ccccc3)ccc2O1`, the outcome was inactive. Consider `CC(=O)OC[C@H]1O[C@@H](Oc2c(-c3ccc(O)c(O)c3)oc3cc(O)cc(O)c3c2=O)[C@H](O)[C@@H](O)[C@@H]1O`, for which the call was inactive. With `COc1cc(/C(C)=C/C(C)=C\C(=O)O)oc(=O)c1C`, the compound was called inactive. With `CC(C)NC(=O)N(C)C[C@H]1Oc2ccc(NS(=O)(=O)c3cn(C)cn3)cc2CC(=O)N([C@@H](C)CO)C[C@H]1C`, the compound was called inactive. As for `COc1ccc(S(=O)(=O)N(C)C[C@@H]2Oc3ccc(NC(=O)Cc4ccccc4)cc3CC(=O)N([C@@H](C)CO)C[C@H]2C)cc1`, the outcome was inactive. On to `C[C@@H]1CCCCO[C@H](CN(C)C(=O)CCCN(C)C)[C@@H](C)CN([C@@H](C)CO)C(=O)c2cc(NC(=O)c3ccncc3)ccc2O1`, for which the call was inactive. To `COc1ccc(NC(=O)N(C)C[C@@H]2OCCCC[C@@H](C)Oc3ccc(N(C)C)cc3C(=O)N([C@H](C)CO)C[C@@H]2C)cc1` belongs “inactive”. `Cc1ccc(S(=O)(=O)N(C)CC(=O)Nc2cccc(C(F)(F)F)c2)cc1`: the outcome was inactive.

As for `O=C1O[C@@H](c2ccccc2)[C@@H](c2ccccc2)N2[C@@H](c3ccccc3OCCO)[C@]3(C(=O)Nc4ccccc43)[C@@H](C(=O)N3CCCCCCC3)[C@H]12`, the outcome was inactive. On to `C[C@@H]1CN([C@H](C)CO)C(=O)Cc2cc(NC(=O)C3CC3)ccc2O[C@H]1CN(C)Cc1ccc(Cl)c(Cl)c1`, for which the compound was classed as active. `COc1ccc(C#Cc2ccc3c(c2)[C@]2(C(=O)N3)[C@H](C(=O)N3CCc4cc(OC)c(OC)cc4C3)[C@H]3C(=O)O[C@H](c4ccccc4)[C@H](c4ccccc4)N3[C@@H]2c2ccc(O)cc2)cc1`: the compound was classed as active. Regarding `C[C@@H]1CN([C@@H](C)CO)C(=O)CCCn2cc(nn2)CO[C@H]1CN(C)S(=O)(=O)c1ccc(-n2cccn2)cc1`, the result was inactive. For `C[C@@H]1CN([C@H](C)CO)C(=O)c2cccc(NC(=O)Nc3ccc(C(F)(F)F)cc3)c2O[C@H]1CN(C)S(=O)(=O)c1ccc(Cl)cc1`, the result was inactive. For `COc1ccc(C)cc1NC(=O)NCCc1ccc(OC)c(OC)c1`, the result was inactive. In the case of `Cc1ccc(S(=O)(=O)NCC(=O)N2CCN(c3ccccn3)CC2)cc1`, the result was inactive. Turning to `Cc1nc(SCC(=O)N2c3ccccc3Sc3ccccc32)nc2c1CCCC2`, the call was inactive. With `O=C(N1CCCCC1)[C@@]1(CCS(=O)(=O)c2ccccc2)N=C(c2ccc(OCCCO)cc2)O[C@H]1c1ccccc1`, the compound was classed as inactive. As for `O=C(C1=C[C@H](c2coc3ccccc3c2=O)C[C@H](OCc2ccc(CO)cc2)O1)N1CCOCC1`, the compound was classed as inactive. Turning to `COc1cccc(/C=C(\C#N)C(=O)Nc2c(C)n(C)n(-c3ccccc3)c2=O)c1`, the compound was called inactive. Regarding `C[C@@H]1CN([C@H](C)CO)C(=O)Cc2cc(NS(=O)(=O)c3cccs3)ccc2O[C@H]1CN(C)C(=O)Nc1ccc2c(c1)OCO2`, the call was inactive. As for `C[C@@H]1CCCCO[C@H](CN(C)C(=O)CCCN(C)C)[C@H](C)CN([C@@H](C)CO)C(=O)c2cc(NS(=O)(=O)c3ccccc3)ccc2O1`, the compound was classed as inactive. Consider `C[C@@H]1CN([C@H](C)CO)C(=O)Cc2cc(NC(=O)CCCN(C)C)ccc2O[C@@H]1CN(C)S(=O)(=O)c1cccs1`, for which the outcome was inactive. `COC(=O)c1c(NC(=S)Nc2ccc(S(=O)(=O)NC34CC5CC(CC(C5)C3)C4)cc2)sc2c1CCC2`: the call was inactive. With `CC(C)NC(=O)Nc1cccc2c1O[C@H](CN(C)Cc1ccccc1)[C@H](C)CN([C@H](C)CO)C2=O`, the call was inactive. To `C[C@@H]1CN([C@H](C)CO)C(=O)c2cccc(NS(C)(=O)=O)c2O[C@@H]1CN(C)S(=O)(=O)c1cccs1` belongs “inactive”; to `CNC[C@H]1Oc2ccc(N(C)C)cc2CC(=O)N([C@@H](C)CO)C[C@@H]1C`, “inactive”. `C[C@@H]1CCCCO[C@@H](CN(C)C(=O)Nc2ccccc2)[C@@H](C)CN([C@H](C)CO)C(=O)c2cc(NC(=O)Nc3ccc(F)cc3)ccc2O1`: the call was inactive. `CN(C)c1nc(Nc2nc3ccccc3[nH]2)nc(N(C)C)n1`: the compound was classed as inactive. Regarding `C[C@@H]1CCCCO[C@H](CN(C)C(=O)NC2CCCCC2)[C@H](C)CN([C@@H](C)CO)C(=O)c2cc(NC(=O)C3CCCCC3)ccc2O1`, the outcome was active.

With `C[C@@H]1CN([C@@H](C)CO)C(=O)Cc2cc(NC(=O)CCC(F)(F)F)ccc2O[C@@H]1CN(C)C(=O)Nc1cccc2ccccc12`, the call was inactive.

Turning to `CNC[C@@H]1Oc2c(NS(C)(=O)=O)cccc2C(=O)N([C@@H](C)CO)C[C@H]1C`, the compound was classed as inactive. To `NC(=O)CSc1nnc(-c2ccccc2F)n1-c1ccccc1` belongs “inactive”; to `Cc1cc(O)c2c(c1)C(=O)OC2c1c(O)cccc1O` (stereo not given), “inactive”; to `OC(COc1ccc2ccccc2c1)Cn1cncn1` (stereo not given), “inactive”. For the compound `C[C@@H]1CN([C@H](C)CO)C(=O)c2cc(NC(=O)Nc3ccc4c(c3)OCO4)ccc2O[C@@H]1CN(C)C(=O)Nc1ccc(F)cc1`, the compound was called inactive.

Turning to `Cc1ccc(C)c(NC(=O)CCC(=O)O)c1`, the outcome was inactive. To `C[C@H](CO)N1C[C@H](C)[C@@H](CN(C)Cc2ccncc2)Oc2ccc(NC(=O)Nc3ccccc3)cc2C1=O` belongs “inactive”. As to `O=C(c1ccc(F)cc1)C1CCN(CCCCc2ccccc2)CC1`, the outcome was inactive. `C[C@@H]1CCCCO[C@H](CN(C)C(=O)Nc2cccc3ccccc23)[C@@H](C)CN([C@H](C)CO)C(=O)c2cc(NS(=O)(=O)c3cccs3)ccc2O1`: the outcome was inactive. As to `Cc1noc(C)c1S(=O)(=O)Nc1ccc2c(c1)CC(=O)N([C@@H](C)CO)C[C@@H](C)[C@@H](CN(C)C(=O)Nc1ccc(C(F)(F)F)cc1)O2`, the compound was called inactive.
